# Measured values: PubChem BioAssay
# Biological target: Left-right determination factor 2 (Homo sapiens) (UniProt O00292)
# Experiment: small molecules binding LEFTY2 protein – biochemical, small-molecule microarray, 635 nm fluorescence scan, primary screen (AID 1110)
# Settings: higher = more signal
# Sequence of Left-right determination factor 2 (Homo sapiens) (O00292 whole entry, looked up): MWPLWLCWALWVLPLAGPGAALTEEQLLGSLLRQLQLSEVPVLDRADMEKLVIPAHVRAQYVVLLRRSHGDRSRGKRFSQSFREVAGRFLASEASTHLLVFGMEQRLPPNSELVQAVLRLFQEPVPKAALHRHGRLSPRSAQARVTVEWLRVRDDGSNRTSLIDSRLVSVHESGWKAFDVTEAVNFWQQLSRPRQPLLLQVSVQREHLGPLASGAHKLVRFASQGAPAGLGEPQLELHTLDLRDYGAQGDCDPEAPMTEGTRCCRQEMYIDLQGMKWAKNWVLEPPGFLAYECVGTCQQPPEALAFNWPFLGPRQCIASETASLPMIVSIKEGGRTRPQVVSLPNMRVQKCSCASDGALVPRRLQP
row,Structure (SMILES),composite z-score
1,O=C1[C@H]2C=C(Br)[C@H](C[C@@H]2c2ccccc2)[C@@]12CO2,1.02
2,COc1ccc(C#Cc2ccc3c(c2)[C@]2(C(=O)N3)[C@H](c3ccccc3OCCO)N3[C@H](c4ccccc4)[C@H](c4ccccc4)OC(=O)[C@H]3[C@@H]2C(=O)O)cc1,0.186
3,O=C1O[C@H](c2ccccc2)[C@H](c2ccccc2)N2[C@H]1[C@@H](C(=O)N1CCN(c3ncccn3)CC1)[C@]1(C(=O)Nc3ccc(C#CC4=CCCCC4)cc31)[C@H]2c1ccc(O)cc1,0.144
4,C=CC[C@@]1(C(N)=O)N=C(c2ccc(OCCCO)cc2)O[C@@H]1c1ccccc1CN=[N+]=[N-],-0.294
5,COC(=O)[C@@]1(Cc2ccccc2)[C@H]2c3cc(C(=O)N4CCCC4)n(Cc4nc5ccccc5[nH]4)c3C[C@H]2CN1C(=O)c1ccccc1,-0.0838
6,O=C1O[C@H](c2ccccc2)[C@H](c2ccccc2)N2[C@H]1[C@@H](C(=O)O)[C@]1(C(=O)Nc3ccc(C#CC4=CCCCC4)cc31)[C@H]2c1ccccc1OCCO,0.663
7,COCCOC(=O)N1C(=O)[C@@]2(c3cc(C#Cc4ccc(OC)cc4)ccc31)[C@H](c1ccccc1OCCO)N1[C@H](c3ccccc3)[C@H](c3ccccc3)OC(=O)[C@H]1[C@@H]2C(=O)N1CCN(c2ncccn2)CC1,0.278
8,C=C/C=C/[C@H]1C(=C)CN([C@@H](Cc2ccccc2)C(=O)OC)[C@@H]1[C@H](O)Cc1ccccc1,-1.09
9,C=CCOC(=O)[C@H]1[C@@H]2C(=O)O[C@@H](c3ccccc3)[C@@H](c3ccccc3)N2[C@@H](c2ccc(OCCOC(=O)[C@@H]3C[C@@H]4C(=O)N[C@@H](CCCC[N+](C)(C)C)C(=O)N4[C@@H]3c3ccc(O)cc3)cc2)[C@]12C(=O)Nc1ccccc12,0.498
10,C[C@@H]1ON(c2cccc(C(=O)OC(C)(C)C)c2)[C@H](c2ccc(Br)cc2)[C@H]1C(=O)N1C(=O)OC[C@H]1Cc1ccccc1,0.552
11,O=C1C2C=CC(C(O)c3ccc(F)cc3)N(Nc3ccccc3F)C2C(=O)N1c1ccccc1 (stereo not given),-0.952
12,COc1ccc(CCN2C(=O)[C@@]3(Cc4ccccc42)c2ccccc2C(=O)N(Cc2ccccc2C(F)(F)F)[C@H]3c2ccc(CO)cc2)cc1,0.0259
13,COC(=O)[C@@]1(Cc2ccc(OC)cc2)[C@H]2c3cc(C(=O)N4CCCC4)n(Cc4ccsc4Br)c3C[C@H]2CN1C(=O)c1ccccc1,-0.857
14,O=C1NC(=O)C2C1C=CC(C(O)Cc1ccccc1)N2Nc1ccc(Cl)cc1Cl (stereo not given),-1.29
15,COC(=O)[C@@]1(Cc2ccccc2)[C@H]2c3cc(C(=O)N4CCCC4)n(CC4CC4)c3C[C@H]2CN1C(=O)c1ccccc1,0.192
16,COC(=O)[C@@]1(Cc2ccc(F)cc2)[C@H]2c3cc(C(=O)N4CCCC4)n(Cc4ccc(C)o4)c3C[C@H]2CN1C(=O)c1ccccc1,-0.699
17,COc1cc2c(cc1OC)CN(C(=O)[C@H]1[C@@H]3C(=O)O[C@@H](c4ccccc4)[C@@H](c4ccccc4)N3[C@@H](c3ccc(O)cc3)[C@]13C(=O)Nc1ccc(C#CC4=CCCCC4)cc13)CC2,1.07
18,[N-]=[N+]=Nc1ccccc1[C@H]1OC(c2ccc(OCCCO)cc2)=N[C@@]1(Cc1ccccc1)C(=O)O,-0.271

row,Structure (SMILES),composite z-score
1,CC(C)N1C(=O)[C@@]2(Cc3ccccc31)c1ccccc1C(=O)N(C1CCCCC1)[C@H]2c1ccc(CO)cc1,0.0232
2,CCOC(=O)[C@H]1C/C=C/C[C@H](C(=O)OCC)C(=O)O[C@H]2[C@@H](OC)O[C@H](CO)[C@@H](OC(=O)Nc3ccc(C#N)cc3)[C@@H]2OC1=O,-0.0147
3,CCCC=C(CCC)[C@@H](NS(=O)(=O)c1cccs1)c1ccc(C(=O)OC)cc1,-0.452
4,COC(=O)[C@@]1(Cc2ccc(F)cc2)[C@H]2c3cc(C(=O)N(C)C)n(Cc4nc5ccccc5[nH]4)c3C[C@H]2CN1C(=O)c1ccccc1,-0.423
5,CC(C)(C)OC(=O)CC[C@@]1(C(=O)NCC(O)CO)N=C(c2ccc(OCCCO)cc2)O[C@@H]1c1ccccc1N=[N+]=[N-] (stereo not given in full),-0.586
6,CCOc1cc(C(O)C2C=CC3C(=O)N(c4ccccc4)C(=O)C3N2Nc2ccccc2)ccc1O (stereo not given),0.181
7,CN1C(=O)C2C=CC(C(O)Cc3ccccc3)N(Nc3ccccc3)C2C1=O (stereo not given),-0.244
8,COC(=O)C(CC#Cc1ccc2c(c1)[C@]1(C(=O)N2)[C@H](c2ccc(O)cc2)N2[C@H](c3ccccc3)[C@H](c3ccccc3)OC(=O)[C@H]2[C@@H]1C(=O)Nc1nc2ccccc2s1)C(=O)OC,0.651
9,COc1ccc(C(=O)Nc2ccc(CN3C(=O)[C@@]4(O[C@@H](CCO)[C@H]([Si](C)(C)c5ccc(OC)cc5)[C@H]4C)c4ccccc43)cc2)cc1,0.861
10,COCCOC(=O)N1C(=O)[C@@]2(c3cc(C#Cc4ccc(OC)cc4)ccc31)[C@H](C(=O)N1CCCCCCC1)[C@H]1C(=O)O[C@H](c3ccccc3)[C@H](c3ccccc3)N1[C@@H]2c1ccc(OCCO)cc1,1.47
11,O=C1O[C@H](c2ccccc2)[C@H](c2ccccc2)N2[C@H]1[C@@H](C(=O)O)[C@]1(C(=O)Nc3ccc(C#CCCO)cc31)[C@H]2c1ccc(O)cc1,-0.603
12,CC(C)(C)C(=O)N[C@@H](c1ccc(Cl)cc1)[C@]1(C)C[C@H]1C1CCCCC1,-0.487
13,O=C(NCc1ccccc1)[C@@]1(Cc2ccccc2)N=C(c2ccc(OCCCO)cc2)O[C@H]1c1ccccc1,-0.699
14,CC(C)(C)OC(=O)CC[C@@]12N=C(c3ccc(OCCCO)cc3)O[C@@H]1c1ccccc1N(CCS(=O)(=O)c1ccccc1)C2=O,0.374
15,[N-]=[N+]=NCc1ccccc1[C@@H]1OC(c2ccc(OCCCO)cc2)=N[C@]1(Cc1ccccc1N=[N+]=[N-])C(=O)N1CCOCC1,0.404
16,COCCOC(=O)N1C(=O)[C@@]2(c3cc(C#CC4(O)CCCCCC4)ccc31)[C@H](c1ccc(O)cc1)N1[C@H](c3ccccc3)[C@H](c3ccccc3)OC(=O)[C@H]1[C@@H]2C(=O)Nc1nc2ccccc2s1,0.463
17,COCCOC(=O)N1C(=O)[C@@]2(c3cc(C#CC4=CCCCC4)ccc31)[C@H](C(=O)N1CCc3cc(OC)c(OC)cc3C1)[C@H]1C(=O)O[C@H](c3ccccc3)[C@H](c3ccccc3)N1[C@@H]2c1ccc(OCCO)cc1,0.744
